# Data from publication PMC7819943, “Rice protein-binding microarrays: a tool to detect cis-acting elements near promoter regions in rice”.
# Whole data set: some 68,000 sequences, median “fluorescence intensity (a.u.)” near 9,100, cut for the highest 2% near 16,000. What follows is part of a selection rich in the highest values, with near analogues and random picks from the rest.
# Molecular target: OsWRKY34 (Oryza sativa, UniProt Q0JBA9 1-250)
# Experiment: protein-binding microarray (RPBM); PBS, 2% BSA, 51.3 ng/ul salmon testes DNA, 50 uM zinc acetate, 200 nM TF, 25 C, 1 h; high values mean tight binding
# Settings: protein: recombinant; tags: N-terminal polyhistidine and DsRed monomer fusion (pET32a); label: CyDye5-dUTP incorporated in the synthesized complementary strand; 3' TTTTT single-stranded linker to array surface; dsDNA, one strand shown
# How it was run: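 The binding signal is fluorescence intensity per array feature (arbitrary units). Readings came from an Axon 4000B scanner after a washed, 2% BSA-blocked, double-stranded custom Agilent array had been incubated for 1 h at 25 °C with 200 nM protein and 50 µM zinc acetate. The protein was a Ni–NTA-purified transcription factor fused N-terminally to polyhistidine and DsRed, expressed in E. coli BL21-CodonPlus.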
# OsWRKY34, sequence (Q0JBA9 entry or part of it): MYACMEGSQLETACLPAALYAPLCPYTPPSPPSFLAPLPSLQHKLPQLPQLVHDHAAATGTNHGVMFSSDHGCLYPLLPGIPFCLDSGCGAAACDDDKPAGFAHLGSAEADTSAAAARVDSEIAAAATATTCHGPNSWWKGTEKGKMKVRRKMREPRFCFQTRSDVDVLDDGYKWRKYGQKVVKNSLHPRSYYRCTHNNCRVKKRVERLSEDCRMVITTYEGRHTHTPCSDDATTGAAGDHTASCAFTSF
row,Sequence,binding signal
1,TGTTAGTATTAGGGTGCTTTTGGGTTTGGGGTTTCTGCCACGGAGTCACCTAGTGCAG,24200 fluorescence intensity (a.u.)
2,TCTTTTGAGCACCCCACTGGCCATGGTCTTTTATCGTCCCCGGAGTCACCTAGTGCAG,8490 fluorescence intensity (a.u.)
3,CTCCCTGAGTCTAGTCCCGATCCCCACCGTTGACCGAAGTCGGAGTCACCTAGTGCAG,19900 fluorescence intensity (a.u.)
4,GGGCGGAGGCGGGGATCGCGGCGGGAGGGGTGGATCCATGCGGAGTCACCTAGTGCAG,17400 fluorescence intensity (a.u.)
5,ACCCCATTTTTTTTGAAAATTCTCGAATTTTATTTTTTTTCGGAGTCACCTAGTGCAG,8750 fluorescence intensity (a.u.)
6,TAAACTTGCTCTGATGCGCCCACACGGGGCCACGGCGCGCCGGAGTCACCTAGTGCAG,9010 fluorescence intensity (a.u.)
7,AATAGATGACATTGTTGACTTATTCTTACATGTTTGCCCACGGAGTCACCTAGTGCAG,9350 fluorescence intensity (a.u.)
8,ACAAATTCCTGACTTCACGGTTTTCTATTTGGTTGTAATACGGAGTCACCTAGTGCAG,9590 fluorescence intensity (a.u.)
9,ACGCCGTTGACTTTTTAAAATATGTTTGACCGTTTATCTTCGGAGTCACCTAGTGCAG,45700 fluorescence intensity (a.u.)
10,GGGATGGATGGAGGCGGCGGTGCTGAGGTGGTGGGACTGTCGGAGTCACCTAGTGCAG,8460 fluorescence intensity (a.u.)
11,CCACTTTTGCAGATTGCAGGGCGCGCAGTACTGCCGACAGCGGAGTCACCTAGTGCAG,18900 fluorescence intensity (a.u.)
12,TTTAGCTTAACTTATTACGATTATGGCTGTGTTTAGTTTCCGGAGTCACCTAGTGCAG,9160 fluorescence intensity (a.u.)
13,TTTTTTTTTCATCGATGCTTATTTTTTCAGCCTTTACTTTCGGAGTCACCTAGTGCAG,8640 fluorescence intensity (a.u.)
14,AATAGCCTCGTCCCTGTAAACTCCCAATCCCTTTTTAAAACGGAGTCACCTAGTGCAG,8420 fluorescence intensity (a.u.)
15,CGGGTGGGGATGGGCTGGATCTGGATTGATTGGGAGTGTTCGGAGTCACCTAGTGCAG,15200 fluorescence intensity (a.u.)
16,ACATTTTAATTTGTAGGGAGAGGTACTATGGGCTTAACTTCGGAGTCACCTAGTGCAG,9750 fluorescence intensity (a.u.)
17,CGATCGGGCCGCGGCGCGAGGGAGGGGATCGGTGCGCGCGCGGAGTCACCTAGTGCAG,8060 fluorescence intensity (a.u.)
18,CGCCGCCTCCGCTCCACTCTCCTCGCCGTCGCCGGTCCTCCGGAGTCACCTAGTGCAG,11500 fluorescence intensity (a.u.)
19,CGTGTCGCACCACATCCAGCGTCCCACGGCCTACCACCGCCGGAGTCACCTAGTGCAG,8700 fluorescence intensity (a.u.)
20,TTGTCATCCTCGCCACCTCATTCTTTCTTTCTTTCATCTCCGGAGTCACCTAGTGCAG,12900 fluorescence intensity (a.u.)
21,GTACTCCCTCCATCCCTAAATGTTTGACGCCGTTGACTTTCGGAGTCACCTAGTGCAG,16000 fluorescence intensity (a.u.)
22,TGGGAAGTACATATGTAATGTTGTTTATTTATTTTTGTTTCGGAGTCACCTAGTGCAG,9860 fluorescence intensity (a.u.)

row,Sequence,binding signal
1,GCCGCCACCGCAACCTACCGCCGCCGCGGCAAGCCCAAGCCGGAGTCACCTAGTGCAG,8960 fluorescence intensity (a.u.)
2,TGACGCCGTTGACTTTTTCTTACATGTTTGACCATTCGTCCGGAGTCACCTAGTGCAG,36700 fluorescence intensity (a.u.)
3,ATAAATGACGCCGTTGATTTTTTCTCACATGTTTGACCATCGGAGTCACCTAGTGCAG,10500 fluorescence intensity (a.u.)
4,AGCTATTTTACATGTTATTTTTTCATTGTTATCGTACTAACGGAGTCACCTAGTGCAG,10500 fluorescence intensity (a.u.)
5,TATGGGTAGGTTCTTGTTCTATGGGGCAGGGGTCTTAAAGCGGAGTCACCTAGTGCAG,17100 fluorescence intensity (a.u.)
6,CAATTTTAGTTCAATCTTGGGTGTTTTCGCATGGTTCTCTCGGAGTCACCTAGTGCAG,8180 fluorescence intensity (a.u.)
7,GTTGTTCTTGGCGGCTAGGTCGTGGGGTTTTCTTGTTTCGCGGAGTCACCTAGTGCAG,22800 fluorescence intensity (a.u.)
8,TTTCTGGGATATTCCATCTCATTACAGCACTCATTCTTTACGGAGTCACCTAGTGCAG,9350 fluorescence intensity (a.u.)
9,GATCGCTCCATAAACATGCAATATATCAATTTTAACTTTTCGGAGTCACCTAGTGCAG,8900 fluorescence intensity (a.u.)
10,GCGTGGTTGATTTTTAGTCTTGTCGACTTCGACTTTAAGCCGGAGTCACCTAGTGCAG,9120 fluorescence intensity (a.u.)
11,GGGGAGGAATTATGGACTATTTGGATGGGCTTTTTTTACTCGGAGTCACCTAGTGCAG,8030 fluorescence intensity (a.u.)
12,GTGGGTTGGGGTCGGCGAGGGATCCGGGCGGCGGGGTATGCGGAGTCACCTAGTGCAG,14000 fluorescence intensity (a.u.)
13,AATATTTTTTTGAGGTTTTTTGTTGCGTTTAAAATTCAAACGGAGTCACCTAGTGCAG,8110 fluorescence intensity (a.u.)
14,CTTTTGCAACTCAAGCTACTATATCTATGATGGCATCTGACGGAGTCACCTAGTGCAG,8400 fluorescence intensity (a.u.)
15,TAATATTTCTTGCGGTGGGTTGGATTGATATCGATTGTTTCGGAGTCACCTAGTGCAG,17600 fluorescence intensity (a.u.)
16,AGCTGGATTACCCTTTATACATTTTACTTTAATCTCTTTGCGGAGTCACCTAGTGCAG,10900 fluorescence intensity (a.u.)
17,TCTCTCTCTCTCCTTCGGCTCATTCGTCACTGTTCCACCGCGGAGTCACCTAGTGCAG,11300 fluorescence intensity (a.u.)
18,ACTCTCTTCCTCACGACGCACCACGGGCTAGCCACTCCTACGGAGTCACCTAGTGCAG,8340 fluorescence intensity (a.u.)
19,GGGACCTAGGATGAACTTATTCCTTTCTGTTTCAACCATACGGAGTCACCTAGTGCAG,8370 fluorescence intensity (a.u.)
20,TATTTGACGTCGTTGACTTTTTAAAACATGTTTGACCATTCGGAGTCACCTAGTGCAG,30200 fluorescence intensity (a.u.)
21,ACCCATCCATCGCCAGCCATGCACACCCTCGCTCTGACGACGGAGTCACCTAGTGCAG,8640 fluorescence intensity (a.u.)
22,CGGGAGGGCGAGAGGGTTTTCGGAGCGGGAGGGGAAGATGCGGAGTCACCTAGTGCAG,15200 fluorescence intensity (a.u.)
